Measurements published in PubChem BioAssay AID504766 (The Scripps Research Institute Molecular Screening Center, 2011).
Values joined by “and” are separate entries in the source; they are usually repeats but may differ in a detail not shown here. Equal entries are not always repeated. About 3,400 (1%) of roughly 340,000 compounds were called active.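 Rule for the calls: active = inhibition above the mean over all tested compounds plus 3 SD (cut at about 4.2% in these data); inactive = the rest.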 The sample as a whole holds a higher share of actives than the screen did.

biological target: Nuclear receptor subfamily 0 group B member 1 (Homo sapiens) (UniProt P51843); experiment: DAX1 (NR0B1) inhibitors, primary screen, cell-based, HEK293, Gal4-DAX1, luciferase luminescence (AID 504766); details: HEK293 Gal4-DAX1 luciferase reporter, at 6.75 µM, stronger effect = higher value;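 note: 0% = DAX1-transfected cells with DMSO and 100% = empty-vector control cells with DMSO; inhibition shows as a rise in luminescence from relieved DAX1 repression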
Sequence (P51843 207-470 limits assumed): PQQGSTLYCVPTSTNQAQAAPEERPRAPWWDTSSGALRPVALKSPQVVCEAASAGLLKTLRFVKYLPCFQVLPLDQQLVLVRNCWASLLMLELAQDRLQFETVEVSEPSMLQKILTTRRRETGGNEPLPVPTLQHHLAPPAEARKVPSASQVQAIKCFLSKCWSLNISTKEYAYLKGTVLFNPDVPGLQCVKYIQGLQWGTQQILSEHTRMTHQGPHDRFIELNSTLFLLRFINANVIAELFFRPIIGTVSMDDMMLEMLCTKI

inhibition, inactive:
Nc1cccc(OCCCCCOc2cccc(N)c2)c1 -0.21%
Cc1ccc(S(=O)(=O)N2C[C@H]3n4c(=O)ccc(=O)n4C[C@H](OC(=O)NC4CCCC4)[C@@]3(O)C2)cc1 0.12%
Cn1c(=O)n(C)c2cc(/C=N/NC(=O)c3cccc(Br)c3)ccc21 -2.01%
CCn1c(SCC(=O)Nc2ccc3c(c2)OCCO3)nnc1C(C)C 2.27%
CCN(C(=O)Nc1cccc2ccccc12)c1ccccc1 0.32%
O=C(c1ccco1)N1CCN(CCOc2ccccc2)CC1 3.53%
COc1cc(C)c(CN2CCN(C(=O)CCC(=O)c3ccc(C)s3)CC2)cc1OC 0.95%
Cc1ccc(S(=O)(=O)NCCSc2ccccc2)cc1[N+](=O)[O-] -0.31%
Cc1ccc(S(=O)(=O)N2CCOCC2)cc1NC(=O)c1ccncc1 0.21%
Cc1nc(-c2ccccc2)sc1C(=O)/C=C/N(C)C 3.31%
N/C(=N\OC(=O)c1ccc([N+](=O)[O-])cc1)c1ccccn1 0.14%
CC1(C2CC2)NC(=O)N(CC(=O)N2CCN(c3ccccc3F)CC2)C1=O (stereo not given) -0.4%
C[C@H](CO)N1C[C@H](C)[C@H](CN(C)C(=O)Nc2ccc3c(c2)OCO3)Oc2ncc(Br)cc2C1=O 2.47%
O=C(c1ccc(CS(=O)Cc2ccccc2Cl)o1)N1CCN(c2ccccc2)CC1 (stereo not given) 0.5%
Cc1ccc(-c2ccc(C3=CC(=O)CC(C)(C)C3=O)cc2)cc1 3.24%
Cc1cccc(C)c1NC(=O)CNC(=O)c1ccc(N2CCOCC2)c([N+](=O)[O-])c1 0.52%
COC(=O)C[C@H]1C[C@@H]2c3cc(NC(=O)Nc4ccccc4)ccc3O[C@@H]2[C@@H](CO)O1 2.2%
COCOCCn1cc(CN2CCS(=O)(=O)N(Cc3ccc(-c4ccc(OC)cc4)cc3)C(CC(C)C)C2=O)nn1 (stereo not given) -0.18%
Cc1nonc1NC(=O)CSc1nc2ccccc2cc1C#N 2.09%
O=C(CN1CCN(S(=O)(=O)c2cc(Cl)ccc2Cl)CC1)c1ccc(O)c(O)c1 0.26%
CCCc1ccc(S(=O)(=O)N2CCN(C(=O)c3cc(C)on3)CC2)cc1 -0.87%
Cc1csc(SCC(=O)Nc2ccc(C)c(S(=O)(=O)N(C)C)c2)n1 0.09%
COCCNC(=O)CSc1nc(N)c(NC(=O)c2ccco2)c(=O)[nH]1 0.48%
Nc1ccc2c(c1)C(O)c1ccc(Cl)cc1-2 (stereo not given) 1.37%
C[C@H]1Cn2cnc(C(=O)N[C@H](C)c3ccccc3)c2C(=O)N1 1.52%
O=C(CN1C(=O)NC2(CCCCCC2)C1=O)NCc1ccc(F)cc1 -0.55%
CC1CCCC(C)N1C(=O)COC(=O)c1ccccc1C(=O)c1ccccc1 (stereo not given) 1.22%
COc1ccc([C@H]2N[C@]3(CCCN(CC4CCCCC4)C3=O)[C@H]3C(=O)N(C)C(=O)[C@@H]23)cc1 0.64%
COc1cccc(OC)c1C(=O)NC(=S)Nc1ccc(N2CCOCC2)c(Cl)c1 0.83%
O=C(CN1CCN(c2ccccc2F)CC1)c1ccc2c(c1)OCO2 -0.06%
Cc1cn([C@H]2C[C@H](O)[C@@H](CNC(=O)[C@H](N)Cc3cccnc3)O2)c(=O)[nH]c1=O 0.07%
CC1(C)CC(=O)C(CC(=O)N2CCC(Cc3ccccc3)CC2)C(=O)C1 3.82%
COc1ccc(N(C(=O)CNC(=O)c2ccco2)C(C(=O)NCC2CCCO2)c2ccccc2)cc1Cl (stereo not given) 0.19%
N#Cc1ccsc1NC(=O)CN1CCN(S(=O)(=O)c2cc(Cl)ccc2Cl)CC1 -0.1%
O=C(NCc1nnnn1-c1ccc(Cl)cc1)c1ccc2c(c1)OCO2 0.46%
Cc1ccc(S(=O)(=O)N2C[C@@H](C)[C@]3(C2)[C@H](O)[C@H](OC(=O)NCc2ccccc2)C[C@H]2C(=O)N(c4ccccc4)C(=O)[C@H]23)cc1 0.21%
CC(C)CCC(=O)Nc1cc(S(=O)(=O)N2CCOCC2)ccc1N1CCCC1 -0.01%
C[C@H]1CN([C@@H](C)CO)C(=O)CCCn2cc(nn2)CO[C@@H]1CN(C)S(=O)(=O)c1cccs1 -0.09%
CN(c1ccccc1)S(=O)(=O)c1ccc(C(=O)NCc2cccnc2)cc1 -0.1%
COc1ccc(CNC(=O)C2CCC(CNc3c(N4CCOCC4)c(=O)c3=O)CC2)cc1 (stereo not given) -0.15% and -0.24%
CC1C(=O)N(Cc2cn(CC3CCCCC3)nn2)CCS(=O)(=O)N1Cc1ccc(-c2cccc(N(C)C)c2)cc1 (stereo not given) 0.14%
Cn1c(CCN2CCN(c3ccccn3)CC2)nc2cc(NS(=O)(=O)c3ccc(F)cc3)ccc21 0.29%
N#Cc1c(C(F)(F)F)cc(-c2ccccc2)nc1SCC(=O)N1CCOCC1 -0.64%
COc1cccc(-c2nn(C)c3sc(C(=O)N4CCN(c5ccccc5)CC4)cc23)c1 -1.01%
CCOc1ccc(CCNC(=O)COC(=O)c2ccc(C)c(S(=O)(=O)N3CCOCC3)c2)cc1OCC -0.65%
Cn1ncc([N+](=O)[O-])c1C(=O)Nc1cc(Cl)ccc1Cl 1.05%
CN(C)/C=C(/C(=O)c1ccc(Cl)cc1)S(=O)(=O)c1ccccc1 -0.69%
Cc1ccc(CCNC(=O)CN2C(=O)CSc3ccc(S(=O)(=O)N4CCOCC4)cc32)cc1 0.18%
COCCCn1c(=O)/c(=C/c2ccccc2OC(C)C)s/c1=C(\C#N)C(=O)Nc1ccc(C(=O)O)cc1 1.28%
CCCCN1C[C@H](c2ccc(Br)cc2)[C@@H](CC(=O)Nc2ccc(Br)cc2)C1=O -0.08%
CC1CCN(C(=O)CSc2nnc(-c3ccco3)n2N)CC1 1.88%
COc1ccc(CN2C(=O)C(CC(=O)NCCN3CCOCC3)CC(C(=O)N(C(C)C)C(C)C)=C2C)cc1 (stereo not given) -0.44%
CC(=NNC(N)=O)C1CC2CCC1CC2 (stereo not given) 0.34%
COc1ccc(CN2C(=O)C(CC(=O)NC3CCCCC3)CC(C(=O)N3CCOCC3)=C2C)cc1 (stereo not given) 0.35%
CCCN(C(=O)CSc1nnc(N)s1)c1c(N)n(Cc2ccccc2)c(=O)[nH]c1=O -2.02%
CC1=C(C(=O)N(C)C)CC(CC(=O)NCCN2CCOCC2)C(=O)N1Cc1ccccc1 (stereo not given) 0.86%
C[C@H](CO)N1C[C@H](C)[C@@H](CN(C)C(=O)c2cnccn2)Oc2ncc(Br)cc2C1=O -0.09%
Cc1cc(C)c2c(=O)n3c(nc2c1)C(CC(C)C)NC(=O)c1cc2ccccc2cc1-3 (stereo not given) 0.81%
C#CCN(C[C@H]1[C@H](OC(=O)NC2CCCC2)[C@H](OC(=O)NC2CCCC2)C[C@H]2C(=O)N(c3ccccc3)C(=O)[C@@H]12)S(=O)(=O)c1ccc(C)cc1 -0.02%
C/C(=N\NC(=S)NC1CCCCC1)c1ccc(C)o1 0.98%
CC(=O)N1CCN(CCN=CC2=C(O)CC(C)(C)CC2=O)CC1 0.1%
COc1ccc(S(=O)(=O)N2CCC(C(=O)NCCC(=O)NCCc3cccc(F)c3)CC2)cc1 0.25%
CCCCN1C(=O)C(CC(=O)NCc2cccs2)CC(C(=O)N2CCOCC2)=C1C (stereo not given) 1.03%
CCn1nnnc1SCC(=O)c1ccc(C)cc1C -0.2%
COc1ccc(-c2nnc3ccc(SCc4ccccc4)nn23)cc1 0.1%
C[C@@H]1CN([C@@H](C)CO)S(=O)(=O)c2ccc(-c3ccc(C(=O)N(C)C)cc3)cc2O[C@@H]1CN(C)Cc1ccccc1C(=O)O 3.37%
O=S(=O)(c1ccc(NC(=S)NN=C(C2CC2)C2CC2)cc1)N1CCOCC1 -0.03%
CCN(CC)CCN(C(=O)c1ccc2c(c1)CCCC2)c1nc2c(OC)cccc2s1 -0.58%
CC1(C)CC(=O)C/C(=N\NC(=O)c2cccs2)C1 -0.39%
c1ccc(-c2ccc3c(c2)NC(C2Nc4cc(-c5ccccc5)ccc4O2)O3)cc1 (stereo not given) -0.52%
CCCCOC(=O)c1[nH]c(C)c(C(=O)OC)c1C 2.23%

inhibition, active:
CC1C/C(=N/NC(=O)c2cccs2)CC(C)(C)C1 (stereo not given) 5.93%
N#CCCN1CCN(S(=O)(=O)c2ccc(S(=O)(=O)NC3CCCCC3)cc2)CC1 4.67%
CN(C)CCNc1ccc(-c2n[nH]c(=O)c3ccccc23)cc1[N+](=O)[O-] 4.46%
O=C(CSCc1ccccc1)Nc1ccccc1 7.09%
O=C(Nc1ncccc1O)c1ccc(C(=O)c2ccccc2)cc1 10.6%
CC1(C)CC(=O)C(C2c3ccccc3S(=O)(=O)c3ccccc32)C(=O)C1 5.54%
Clc1ccc(Nc2ccc3ccccc3n2)cc1 5.5%
Nc1ccc(-c2nnc(-c3ccccc3)o2)cc1 4.37%
Cc1cccc(OCC(=O)Nc2ccccc2F)c1 5.58%
O=C(/C=C/c1cnc2ccccc2n1)NC1CCCCCC1 4.47%
Cc1ccc(NC(=O)c2sccc2C)cc1[N+](=O)[O-] 5.25%
Cc1ccc(S(=O)(=O)N2CCN(C(=O)CCC(=O)NC3CCCc4ccccc43)CC2)cc1 (stereo not given) 4.27%
CN1CCN(C(=O)CCc2nc(-c3ccc(Cl)cc3)no2)CC1 5.55%
COc1ccc(NC(=O)CN2C(=O)CSC2=O)cc1 4.34%
O=[N+]([O-])c1cc(Cl)cc(/C=N/NC(=S)Nc2cc(S(=O)(=O)N3CCOCC3)ccc2Cl)c1O 4.75%
CCc1ccccc1NC(=O)CN(c1ccc(OC)cc1OC)S(=O)(=O)c1ccccc1[N+](=O)[O-] 5.44%
c1cc(-n2cnnn2)ccc1NC1=NCCC1 5.97%
CC(=O)OCCC(C)C 5.92%
COc1ccc(/C=C2\N=C3CCCN3C2=O)cc1 4.84%
